Our source for the growth values is PubChem BioAssay (NCI).

Among the test systems are SK-MEL-2 melanoma; EKVX NSCLC; SN12C renal; UO-31 renal; TK-10 renal; ACHN renal; CAKI-1 renal; A498 renal; CCRF-CEM leukemia; SR leukemia; RPMI-8226 leukemia; OVCAR-8 ovarian; OVCAR-5 ovarian; OVCAR-4 ovarian; SK-OV-3 ovarian; IGROV1 ovarian; OVCAR-3 ovarian; HS 578T breast; NCI/ADR-RES ovarian.
Common to all, as to test: NCI-60 one-dose screen, 48 h (100 = growth as untreated, 0 = no growth, -100 = all killed)
What all share (conditions): 10 µM unless noted

The panel holds about 83,000 compounds, 20% with a hit somewhere; the sample as a whole holds those more often.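 48-hour exposure, single concentration, 96-well plates; percent growth endpoint where 0 means no net growth. Active: below 10.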 Unmarked numbers belong to inactive results. Active and inactive are the calls of the source.

Consider `O=C(Nc1cccc(Oc2nnc(Cl)c3ccccc23)c1)Nc1ccc(Cl)c(C(F)(F)F)c1`, for which the growth in the experiment on SK-MEL-2 melanoma was -72.1% (active); in the experiment on EKVX NSCLC, -6.74% (active); in the experiment with SN12C renal, -71.9% (active); with UO-31 renal, -28.4% (active); with TK-10 renal it was -51.5% (active); in the experiment on ACHN renal it was -8.47% (active). In addition, the growth in the experiment on CAKI-1 renal is 11.7%; in the experiment with A498 renal it was -82.7% (active); with CCRF-CEM leukemia it was -5.44% (active); in the experiment with SR leukemia it was -23.8% (active); with RPMI-8226 leukemia, -15.9% (active); in the experiment with OVCAR-8 ovarian it was -16.8% (active). Further, the growth is -7.38% (active) in the experiment on OVCAR-5 ovarian; 2% (active) with OVCAR-4 ovarian; -44.1% (active) in the experiment with SK-OV-3 ovarian; -16.8% (active) with IGROV1 ovarian; -41.9% (active) with OVCAR-3 ovarian; -17.2% (active) with HS 578T breast. For the same compound, the growth in the experiment on NCI/ADR-RES ovarian was -28.2% (active).
On to `COc1cccc(C(=O)NCCCNc2cc(-c3cn(-c4ccccc4)nc3-c3cccc(OC)c3)ccn2)c1`, for which the growth in the experiment on SK-MEL-2 melanoma is 70.2%; in the experiment with EKVX NSCLC, 60.1%; in the experiment on SN12C renal, 61.1%; in the experiment with UO-31 renal it was 26.6%; in the experiment on TK-10 renal it was 55.2%; with ACHN renal, 60.9%. The growth in the experiment on CAKI-1 renal was 65.4%; with A498 renal, 49.2%; in the experiment on CCRF-CEM leukemia it was 24.7%; with SR leukemia, 8.19% (active); in the experiment with RPMI-8226 leukemia, 25.3%; in the experiment on OVCAR-8 ovarian, 26.7%. Further, the growth was 82.1% in the experiment with OVCAR-5 ovarian; 37.9% with OVCAR-4 ovarian; 48.8% in the experiment with SK-OV-3 ovarian; 58.9% in the experiment on IGROV1 ovarian; 53.3% with OVCAR-3 ovarian; 47.5% in the experiment on HS 578T breast. Moreover, the growth in the experiment on NCI/ADR-RES ovarian was 22.1%.
Take `CCN1CCN(c2cc(C)nc(NCc3cc(Nc4ccnc5cc(Cl)ccc45)ccc3F)n2)CC1`: the growth in the experiment on SK-MEL-2 melanoma was 104%; in the experiment on EKVX NSCLC, 59.6%; in the experiment on SN12C renal it was 64.3%; in the experiment on UO-31 renal, 69.1%; in the experiment with TK-10 renal, 99.8%; with ACHN renal it was 34.9%. Besides, the growth in the experiment on CAKI-1 renal was 87.8%; in the experiment on A498 renal, 36.2%; in the experiment on CCRF-CEM leukemia, 16.6%; in the experiment with SR leukemia, -18.4% (active); with RPMI-8226 leukemia, 74.4%; with OVCAR-8 ovarian, 69.6%. Moreover, the growth in the experiment with OVCAR-5 ovarian was 56%; with OVCAR-4 ovarian, 50.5%; with SK-OV-3 ovarian it was 87.5%; in the experiment on IGROV1 ovarian it was 59.1%; in the experiment on OVCAR-3 ovarian, 101%; in the experiment with HS 578T breast, 71.4%. Also, the growth in the experiment on NCI/ADR-RES ovarian is 82.8%.
In the case of `CCCCCc1nc2c(c3c1CCCC3)CCCC2`, the growth in the experiment on SK-MEL-2 melanoma was 80%; in the experiment on EKVX NSCLC, 77.1%; in the experiment on SN12C renal, 93.3%; in the experiment on UO-31 renal, 47%; with TK-10 renal, 77.2%; in the experiment with ACHN renal, 82.9%. Besides, the growth is 60.9% in the experiment with CAKI-1 renal; 84.3% in the experiment with A498 renal; 59.9% in the experiment on CCRF-CEM leukemia; 31.8% in the experiment on SR leukemia; 0.398% (active) with RPMI-8226 leukemia; 59.8% in the experiment on OVCAR-8 ovarian. The growth is 67.2% in the experiment on OVCAR-5 ovarian; 70.7% in the experiment on OVCAR-4 ovarian; 80.7% in the experiment with SK-OV-3 ovarian; 61.7% in the experiment on IGROV1 ovarian; 69.8% with OVCAR-3 ovarian; 65% with HS 578T breast. Also, the growth in the experiment with NCI/ADR-RES ovarian was 48.3%.
`O=Cc1ccc(O)c2ncccc12`: the growth was 71.2% in the experiment with SK-MEL-2 melanoma; 66.1% with EKVX NSCLC; 35.2% with SN12C renal; 34.8% with UO-31 renal; 94% in the experiment with TK-10 renal; 110% in the experiment on ACHN renal. Besides, the growth in the experiment with CAKI-1 renal was 48.6%; with A498 renal it was 106%; with CCRF-CEM leukemia it was -40.7% (active); in the experiment with SR leukemia, -41.3% (active); in the experiment on RPMI-8226 leukemia it was -39.8% (active); in the experiment on OVCAR-8 ovarian it was 9.03% (active). The growth in the experiment with OVCAR-5 ovarian was 50.3%; in the experiment with OVCAR-4 ovarian, 5.69% (active); in the experiment with SK-OV-3 ovarian, 97.7%; in the experiment on IGROV1 ovarian, 4% (active); in the experiment on OVCAR-3 ovarian, -15.2% (active); with HS 578T breast, 41.6%. Further, the growth with NCI/ADR-RES ovarian is -1% (active).
As to `O=[N+]([O-])c1ccc(C2CC(c3ccccc3)=Nc3ccccc3S2)cc1` (stereo unspecified), the growth is 107% with SK-MEL-2 melanoma; 112% in the experiment on EKVX NSCLC; 103% with SN12C renal; 56.4% in the experiment on UO-31 renal; 148% with TK-10 renal; 103% in the experiment on ACHN renal. Also, the growth is 93.6% in the experiment with CAKI-1 renal; 114% with A498 renal; 73.2% in the experiment with CCRF-CEM leukemia; 30.9% in the experiment on SR leukemia; -6.89% (active) in the experiment with RPMI-8226 leukemia; 94.9% in the experiment with OVCAR-8 ovarian. Moreover, the growth in the experiment with OVCAR-5 ovarian is 113%; in the experiment with OVCAR-4 ovarian, 93.5%; with SK-OV-3 ovarian, 100%; in the experiment with IGROV1 ovarian, 58.7%; in the experiment with OVCAR-3 ovarian, 83.9%; with HS 578T breast, 93.3%. Also, the growth in the experiment with NCI/ADR-RES ovarian is 95.1%.
Take `COC(=O)[C@]12CC[C@@H](C)[C@H](C)[C@@H]1C1=CC[C@@H]3[C@@]4(C)C(C=O)=C[C@@](C)(COC(C)=O)[C@@H]4[C@H](O)C[C@@]3(C)[C@]1(C)CC2`: the growth in the experiment on SK-MEL-2 melanoma is -25.4% (active); in the experiment with EKVX NSCLC, 20%; in the experiment on SN12C renal, -19.3% (active); in the experiment with UO-31 renal, -26.2% (active); with TK-10 renal it was -8.86% (active); with ACHN renal it was -54.3% (active). Moreover, the growth in the experiment on CAKI-1 renal is 1.42% (active); in the experiment on A498 renal it was 28.3%; with CCRF-CEM leukemia it was 1.74% (active); in the experiment with SR leukemia, -26.2% (active); with RPMI-8226 leukemia, -17% (active); with OVCAR-8 ovarian, -0.958% (active). Besides, the growth with OVCAR-5 ovarian is -28.3% (active); in the experiment on OVCAR-4 ovarian it was 9.81% (active); with SK-OV-3 ovarian it was 6.14% (active); in the experiment with IGROV1 ovarian, 2.81% (active); in the experiment with OVCAR-3 ovarian, -85.7% (active); in the experiment with HS 578T breast it was -18.3% (active). Besides, the growth in the experiment on NCI/ADR-RES ovarian is 2.88% (active).
As for `O=C(Nc1ccccc1Cl)Oc1ccc(-c2ccccc2)cc1`, the growth was 120% in the experiment on SK-MEL-2 melanoma; 98% in the experiment on EKVX NSCLC; 98.9% in the experiment with SN12C renal; 84.5% with UO-31 renal; 118% in the experiment on TK-10 renal; 101% in the experiment on ACHN renal. The growth with CAKI-1 renal was 81.8%; with A498 renal it was 167%; in the experiment with CCRF-CEM leukemia it was 120%; in the experiment with SR leukemia it was 133%; in the experiment on RPMI-8226 leukemia, 94.2%; in the experiment on OVCAR-8 ovarian, 103%. Moreover, the growth is 98.9% in the experiment on OVCAR-5 ovarian; 103% with OVCAR-4 ovarian; 121% with SK-OV-3 ovarian; 108% in the experiment on IGROV1 ovarian; 150% in the experiment with OVCAR-3 ovarian; 180% in the experiment on HS 578T breast. The growth in the experiment with NCI/ADR-RES ovarian was 101%.
As for `CCN(CC)CCCCCCNc1cc(OC)c(Cl)c2cccnc12`, the growth in the experiment on SK-MEL-2 melanoma is 92.4%; in the experiment with EKVX NSCLC it was 85.6%; in the experiment on SN12C renal, 67.7%; with UO-31 renal, 51.8%; with TK-10 renal, 85.3%; with ACHN renal it was 82.5%. The growth with CAKI-1 renal was 84.6%; in the experiment on A498 renal, 45.3%; in the experiment with CCRF-CEM leukemia, 84.7%; in the experiment with SR leukemia, 42.2%; with RPMI-8226 leukemia it was 75.3%; with OVCAR-8 ovarian, 84.9%. Besides, the growth with OVCAR-5 ovarian was 83%; with OVCAR-4 ovarian it was 73.6%; in the experiment on SK-OV-3 ovarian, 92.5%; with IGROV1 ovarian it was 86.6%; in the experiment with OVCAR-3 ovarian, 66.9%; with HS 578T breast, 58.8%. Besides, in the experiment with NCI/ADR-RES ovarian, the growth was 79.3%.
